In PubChem BioAssay (Tox21):
Unmarked numbers belong to inactive results. Records with an inconclusive call do not appear. Entries that show only a call come without a potency. The source made the active and inactive calls. Unless noted, the call rests on the fitted dose curve; in most records, active means well fitted curve in the direction sought with a large enough effect in the repeat runs; inconclusive means weak or mixed curves; inactive means no such curve, though single readings can be large; an effect the other way counts as inactive or inconclusive.

Experiments:
[1] = biological target: Estrogen receptor beta (Homo sapiens) (UniProt Q92731); assay: qHTS assay to identify small molecule agonists of the estrogen receptor beta (ER-beta) signaling pathway (AID 1259377; active means well fitted activation curve with a large enough effect in the signal ratio in the repeat runs, not every such curve was filed as active; the % refers to the signal ratio)
Procedure, shortened: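 In HEK293T cells bearing a UAS-beta-lactamase reporter under ER-beta control, DMSO-delivered compounds were incubated for 16 hr at 37C. Activity was detected as fluorescence 2 hours after LiveBLAzer B/G FRET substrate addition.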

[2] = qHTS assay to identify small molecule agonists of the androgen receptor (AR) signaling pathway in the presence of an antagonist - cell viability counter screen (AID 1259379);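 further: MDA-kb2 human breast cancer cells carrying an MMTV luciferase reporter; series mostly up to about 92 µM; nearly all actives have a fitted effect of over 25% in size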
Procedure, shortened: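 A CellTiter-Fluor read-out measured viability of MDA-kb2 reporter cells (MMTV promoter with AR and GR response elements). Treatment: nilutamide 3.0uM final with compounds at 15 concentrations, 16 hr, 37C, 0% CO2.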

[3] = qHTS assay to identify small molecule agonists of the estrogen receptor beta (ER-beta) signaling pathway - cell viability counter screen (AID 1259380); further: nearly all actives have a fitted effect of over 30% in size; further: potency means the concentration at half of the fitted maximal effect
Procedure, shortened: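 Cells used were ER-beta-UAS-bla HEK293T in medium with 2% charcoal-stripped FBS. They were treated for 16 hr at 37C. Viability came from CellTiter-Glo luminescence.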

[4] = qHTS assay to identify small molecule antagonists of the estrogen receptor beta (ER-beta) signaling pathway - cell viability counter screen (AID 1259382); further: series mostly up to about 92 µM; nearly all actives have a fitted effect of over 55% in size
Procedure, shortened: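 Agonist-stimulated (1nM E2) ER-beta-UAS-bla HEK293T cells are incubated with library compounds for 16 hr at 37C. Cell viability is then assessed in the reporter-assay wells by adding CellTiter-Glo and reading luminescence after 30 min.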

[5] = biological target: Thyrotropin receptor (Homo sapiens) (UniProt P16473); assay: qHTS assay to identify small molecule antagonists of the thyroid stimulating hormone receptor (TSHR) signaling pathway (AID 1259385; calls by dose curve; further: nearly all actives have a fitted effect of over 20% in size; further: potency means the concentration at half of the fitted maximal effect)
Procedure, shortened: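 TSHR-HEK293 cells were plated and held 18 h at 37C/5% CO2, then given compound plus Ro20-1724 and stimulated with TSH at 1.5 ng/mL final. After 30 min at room temperature, cAMP was detected with cAMP-d2/anti-cAMP-cryptate (1 h) by fluorescence.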

[6] = qHTS assay to identify small molecule agonists of the estrogen receptor alpha (ER-alpha) signaling pathway in the presence of an antagonist - cell viability counter screen (AID 1259386);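 further: series mostly up to about 92 µM; cells exposed to compounds for 22 h at 37 °C before the viability read; nearly all actives have a fitted effect of over 30% in size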
Procedure, shortened: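 ICI-182,780 at 10.0nM final accompanies the compound titration (15 concentrations, 22hr, 37C) on VM7Luc4E2 cells. The CellTiter-Fluor fluorescence readout runs in the same wells as the luciferase assay.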

[7] = biological target: Estrogen receptor (Homo sapiens) (UniProt P03372); assay: qHTS assay to identify small molecule agonists of the estrogen receptor alpha (ER-alpha) signaling pathway in the presence of an antagonist (AID 1259383; calls by dose curve; further: nearly all actives have a fitted effect of over 15% in size; further: potency means the concentration at half of the fitted maximal effect; on activation: top concentration of the series differs between compounds)
Procedure, shortened: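 Using VM7Luc4E2 cells seeded 24hr before treatment, antagonist ICI-182,780 (10.0nM final) was added, followed by compounds at 15 concentrations. Plates incubated 22hr; ONE-Glo luminescence quantified reporter activity.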

[8] = qHTS assay to identify small molecule agonists or antagonists of the thyroid stimulating hormone receptor (TSHR) signaling pathway - wild type cell line counter screen (AID 1259384; calls by dose curve)
Procedure, shortened: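 Wild-type HEK293 cells were plated 18 h at 37 C/5% CO2, pin-dosed with compound plus Ro20-1724 medium, held 30 min at room temperature, then given cAMP-d2 and anti-cAMP-cryptate; fluorescence was read after 1 h. Fifteen concentrations, triplicate.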

[9] = biological target: Androgen receptor (Homo sapiens) (UniProt P10275); assay: qHTS assay to identify small molecule agonists of the androgen receptor (AR) signaling pathway in the presence of an antagonist (AID 1259381; calls by dose curve; further: nearly all actives have a fitted effect of over 15% in size)
Procedure, shortened: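 Using human MDA-kb2 cells with an MMTV promoter–luciferase construct (AR and GR response elements), agonist activity is scored under 3.0uM nilutamide (final) co-treatment; 16hr incubation, 37C, luminescence readout via ONE-Glo.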

[10] = biological target: Estrogen receptor beta (Homo sapiens) (UniProt Q92731); assay: qHTS assay to identify small molecule antagonists of the estrogen receptor beta (ER-beta) signaling pathway (AID 1259378; active means well fitted inhibition curve with a large enough effect in the signal ratio in the repeat runs, not every such curve was filed as active; the % refers to the signal ratio)
Procedure, shortened: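 ER-beta-UAS-bla HEK293T (GripTite) cells in 2% charcoal-stripped FBS medium were preincubated 6 hr at 37C, dosed with compound, then stimulated with 1 nM E2 (final) for 16 hr; beta-lactamase reporter read by B/G FRET fluorescence after 2 hr substrate loading.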

Sequence of Estrogen receptor beta (Homo sapiens) (Q92731 whole entry, looked up): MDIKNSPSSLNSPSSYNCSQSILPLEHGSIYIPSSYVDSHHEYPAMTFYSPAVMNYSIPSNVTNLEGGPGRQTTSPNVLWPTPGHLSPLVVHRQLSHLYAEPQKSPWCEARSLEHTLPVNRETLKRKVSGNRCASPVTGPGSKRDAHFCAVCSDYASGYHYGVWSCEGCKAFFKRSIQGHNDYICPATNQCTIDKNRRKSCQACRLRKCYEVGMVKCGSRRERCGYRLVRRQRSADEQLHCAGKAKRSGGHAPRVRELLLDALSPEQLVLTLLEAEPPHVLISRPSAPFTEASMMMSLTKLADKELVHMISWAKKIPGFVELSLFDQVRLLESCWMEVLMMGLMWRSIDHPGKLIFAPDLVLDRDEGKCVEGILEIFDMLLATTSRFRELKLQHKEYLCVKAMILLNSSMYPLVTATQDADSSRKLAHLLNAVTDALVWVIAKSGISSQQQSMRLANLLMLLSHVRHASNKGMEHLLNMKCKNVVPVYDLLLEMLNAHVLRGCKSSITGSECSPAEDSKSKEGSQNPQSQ
Sequence of Androgen receptor (Homo sapiens) (P10275 whole entry, looked up): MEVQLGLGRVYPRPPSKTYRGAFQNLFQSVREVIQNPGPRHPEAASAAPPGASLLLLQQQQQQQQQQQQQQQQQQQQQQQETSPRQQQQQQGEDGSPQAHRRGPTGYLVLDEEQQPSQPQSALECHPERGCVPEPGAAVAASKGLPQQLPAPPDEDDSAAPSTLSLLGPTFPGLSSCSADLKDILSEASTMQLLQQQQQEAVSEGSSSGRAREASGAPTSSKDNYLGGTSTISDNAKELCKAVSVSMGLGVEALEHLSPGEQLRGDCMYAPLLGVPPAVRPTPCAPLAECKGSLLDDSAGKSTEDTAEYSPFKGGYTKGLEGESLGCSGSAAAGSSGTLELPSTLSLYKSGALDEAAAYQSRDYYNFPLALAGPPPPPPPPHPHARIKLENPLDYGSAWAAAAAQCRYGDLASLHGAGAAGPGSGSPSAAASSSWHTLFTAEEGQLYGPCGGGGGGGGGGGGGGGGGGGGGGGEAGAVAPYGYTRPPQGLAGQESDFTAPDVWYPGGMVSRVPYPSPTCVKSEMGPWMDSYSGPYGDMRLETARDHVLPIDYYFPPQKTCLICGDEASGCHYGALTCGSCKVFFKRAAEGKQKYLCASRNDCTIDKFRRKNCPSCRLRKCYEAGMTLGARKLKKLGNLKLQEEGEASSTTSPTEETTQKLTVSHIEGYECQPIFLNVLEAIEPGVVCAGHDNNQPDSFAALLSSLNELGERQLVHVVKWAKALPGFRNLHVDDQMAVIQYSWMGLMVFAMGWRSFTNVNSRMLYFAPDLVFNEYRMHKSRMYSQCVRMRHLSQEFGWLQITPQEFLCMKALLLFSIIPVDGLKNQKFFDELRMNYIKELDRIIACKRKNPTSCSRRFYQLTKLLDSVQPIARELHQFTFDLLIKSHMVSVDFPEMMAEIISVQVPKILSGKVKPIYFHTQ
Sequence of Estrogen receptor (Homo sapiens) (P03372 whole entry, looked up): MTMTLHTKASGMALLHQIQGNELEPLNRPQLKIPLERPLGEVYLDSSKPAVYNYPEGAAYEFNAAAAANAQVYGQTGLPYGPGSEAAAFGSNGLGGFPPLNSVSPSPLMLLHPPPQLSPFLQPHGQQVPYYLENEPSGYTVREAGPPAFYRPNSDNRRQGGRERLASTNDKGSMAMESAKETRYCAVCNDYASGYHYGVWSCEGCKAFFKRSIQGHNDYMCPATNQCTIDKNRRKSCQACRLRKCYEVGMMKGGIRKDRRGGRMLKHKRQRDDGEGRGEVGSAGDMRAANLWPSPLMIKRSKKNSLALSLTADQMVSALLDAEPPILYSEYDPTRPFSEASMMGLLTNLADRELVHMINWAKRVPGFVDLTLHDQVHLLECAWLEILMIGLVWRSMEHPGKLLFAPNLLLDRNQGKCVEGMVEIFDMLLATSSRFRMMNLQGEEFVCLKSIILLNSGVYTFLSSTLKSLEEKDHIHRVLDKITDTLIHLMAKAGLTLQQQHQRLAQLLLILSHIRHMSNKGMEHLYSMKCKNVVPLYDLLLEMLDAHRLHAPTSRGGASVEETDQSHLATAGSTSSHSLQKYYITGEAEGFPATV
Sequence of Thyrotropin receptor (Homo sapiens) (P16473 whole entry, looked up): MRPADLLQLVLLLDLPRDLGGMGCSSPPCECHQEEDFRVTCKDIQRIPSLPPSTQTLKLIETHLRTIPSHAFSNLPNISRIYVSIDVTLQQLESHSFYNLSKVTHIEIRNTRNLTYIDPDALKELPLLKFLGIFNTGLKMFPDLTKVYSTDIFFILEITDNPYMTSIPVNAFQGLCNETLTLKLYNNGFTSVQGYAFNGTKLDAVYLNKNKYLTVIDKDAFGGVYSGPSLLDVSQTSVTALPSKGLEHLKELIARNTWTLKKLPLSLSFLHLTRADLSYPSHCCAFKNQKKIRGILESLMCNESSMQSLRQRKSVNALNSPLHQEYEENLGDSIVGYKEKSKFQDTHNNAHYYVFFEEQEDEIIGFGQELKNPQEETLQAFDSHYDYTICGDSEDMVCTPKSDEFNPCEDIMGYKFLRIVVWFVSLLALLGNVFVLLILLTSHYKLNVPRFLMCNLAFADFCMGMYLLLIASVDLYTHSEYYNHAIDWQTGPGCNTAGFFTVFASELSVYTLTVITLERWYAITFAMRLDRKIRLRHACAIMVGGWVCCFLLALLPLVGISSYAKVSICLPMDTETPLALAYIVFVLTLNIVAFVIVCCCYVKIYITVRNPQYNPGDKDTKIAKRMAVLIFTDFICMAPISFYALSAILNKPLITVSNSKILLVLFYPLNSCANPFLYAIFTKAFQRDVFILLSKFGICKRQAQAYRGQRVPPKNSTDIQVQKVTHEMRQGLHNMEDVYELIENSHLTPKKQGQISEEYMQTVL

## CN(CC1(C)CCCO1)S(=O)(=O)c1ccc(Cl)c(S(N)(=O)=O)c1 (configuration not stated)
[1]
  outcome: inactive
[2]
  Potency: inactive
[3]
  Potency: inactive
[4]
  outcome: inactive
[5]
  Potency: inactive
[6]
  Potency: inactive

## O=C(CC(=O)C(F)(F)F)c1ccccc1
[1]
  outcome: inactive
[4]
  outcome: inactive
[7]
  Potency: 9.83 µM (active)
[8]
  outcome: inactive
[6]
  Potency: inactive

## CC1=C(CC(=O)O)c2cc(F)ccc2/C1=C\c1ccc(S(C)(=O)=O)cc1
[1]
  outcome: inactive
[2]
  Potency: inactive
[9]
  Potency: inactive
[4]
  outcome: inactive
[7]
  Potency: inactive

## Cc1ccc(C=O)s1
[1]
  outcome: inactive
[3]
  Potency: inactive
[4]
  outcome: inactive
[6]
  Potency: inactive

## OCCN(CCO)CCN(CCO)CCO
[1]
  outcome: inactive
[3]
  Potency: inactive
[9]
  Potency: inactive
[4]
  outcome: inactive
[7]
  Potency: inactive
[8]
  outcome: inactive
[5]
  Potency: inactive
[6]
  Potency: inactive

## CC(=O)Oc1cc(C(C)C)c(OCCN(C)C)cc1C
[1]
  outcome: inactive
[2]
  Potency: inactive
[3]
  Potency: inactive
[4]
  outcome: inactive
[8]
  outcome: inactive
[5]
  Potency: inactive
[6]
  Potency: inactive

## Cc1nc(N)nc(N)c1-c1ccc(Cl)c(Cl)c1
[1]
  outcome: inactive
[3]
  Potency: 2.66 µM (active)
[7]
  Potency: inactive
[6]
  Potency: inactive

## CCCCNC(=S)NCCCC
[1]
  outcome: inactive
[2]
  Potency: inactive
[3]
  Potency: inactive
[7]
  Potency: inactive
[8]
  outcome: inactive
[5]
  Potency: inactive
[6]
  Potency: inactive

## Cc1cc2c(s1)Nc1ccccc1N=C2N1CCN(C)CC1
[2]
  Potency: inactive
[3]
  Potency: inactive
[4]
  outcome: inactive
[7]
  Potency: inactive

## O=C(O)CN(CCN(CC(=O)O)CC(=O)O)CCN(CC(=O)O)CC(=O)O
[1]
  activation: -4.18% [at 19 µM]
[2]
  activity change, negative = cytotoxicity: -0.118% [at 19 µM]
[6]
  activity change, negative = cytotoxicity: -0.23% [at 19 µM]

## CC(C)NCC(O)COc1ccc(CCOCC2CC2)cc1 (configuration not stated)
[1]
  outcome: inactive
[2]
  Potency: inactive
[3]
  Potency: inactive
[4]
  outcome: inactive
[6]
  Potency: inactive

## CC(C)NC[C@@H](O)COc1cccc2ccccc12
[1]
  outcome: inactive
[6]
  Potency: inactive

## CC1(C)S[C@@H]2[C@H](NC(=O)C(C(=O)O)c3ccccc3)C(=O)N2[C@H]1C(=O)O (some centres not stated)
[1]
  outcome: inactive
[3]
  Potency: inactive
[4]
  outcome: inactive
[6]
  Potency: inactive

## CC1=C(O)C(=O)OC1C (configuration not stated)
[1]
  outcome: inactive
[2]
  Potency: inactive
[3]
  Potency: inactive
[4]
  outcome: inactive
[8]
  outcome: inactive
[5]
  Potency: inactive
[6]
  Potency: inactive

## CN(C)CCOc1ccccc1Cc1ccccc1
[1]
  outcome: inactive
[2]
  Potency: inactive
[3]
  Potency: 26.6 µM (active)
[5]
  Potency: 29.8 µM (active)
[6]
  Potency: inactive

## ICCc1ccccc1
[1]
  outcome: inactive
[3]
  Potency: inactive
[4]
  outcome: inactive
[7]
  Potency: inactive
[8]
  outcome: inactive
[5]
  Potency: inactive
[6]
  Potency: inactive

## CCOC(=O)CS
[1]
  outcome: inactive
[2]
  Potency: inactive
[3]
  Potency: 70.5 µM (active)
[5]
  Potency: inactive
[6]
  Potency: inactive

## CC(C)(C)c1cccc(O)c1
[2]
  Potency: inactive
[3]
  Potency: inactive
[9]
  Potency: inactive
[4]
  outcome: inactive
[7]
  Potency: inactive
[8]
  outcome: inactive
[5]
  Potency: inactive
[6]
  Potency: inactive

## O=C1CCC(C2CCCCC2)CC1
[1]
  outcome: inactive
[2]
  Potency: inactive
[3]
  Potency: inactive
[4]
  outcome: inactive
[8]
  outcome: inactive
[5]
  Potency: inactive
[6]
  Potency: inactive

## CCCOc1ccc2c(c1)CC[C@@H]1[C@@H]2CC[C@]2(C)C(OC)CC[C@@H]12 (some centres not stated)
[10]
  Potency: inactive
[2]
  Potency: inactive
[3]
  Potency: inactive
[9]
  Potency: inactive
[4]
  outcome: inactive
[7]
  Potency: inactive
[5]
  Potency: inactive
[6]
  Potency: inactive

## O=C(O[C@@H](C(=O)O)[C@@H](OC(=O)c1ccccc1)C(=O)O)c1ccccc1
[10]
  Potency: inactive
[2]
  Potency: inactive
[3]
  Potency: inactive
[4]
  outcome: inactive
[7]
  Potency: inactive
[6]
  Potency: inactive

## CC1(C)O[C@@H]2C[C@H]3[C@@H]4CCC5=CC(=O)CC[C@]5(C)[C@@]4(F)[C@@H](O)C[C@]3(C)[C@]2(C(=O)CCl)O1
[1]
  outcome: inactive
[2]
  Potency: inactive
[4]
  outcome: inactive
[7]
  Potency: inactive
[8]
  outcome: inactive
[6]
  Potency: inactive

## C[C@@H]1CN(c2c(F)c(F)c3c(=O)c(C(=O)O)cn(C4CC4)c3c2F)C[C@H](C)N1
[2]
  activity change, negative = cytotoxicity: 1.23% [at 19 µM]
[3]
  activity change, negative = cytotoxicity: -0.431% [at 19 µM]
[9]
  Potency: inactive
[4]
  activity change, negative = cytotoxicity: 0.873% [at 19 µM]
[7]
  activation: -0.582% [at 19 µM]
[8]
  cAMP activity change: -0.3% [at 18.9 µM]
[5]
  activity change, negative = inhibition: -7.61% [at 19 µM]
[6]
  activity change, negative = cytotoxicity: 0.208% [at 19 µM]

## CCOC(=O)c1ccccc1O
[1]
  outcome: inactive
[2]
  Potency: inactive
[3]
  Potency: inactive
[4]
  outcome: inactive
[8]
  outcome: inactive
[5]
  Potency: inactive
[6]
  Potency: inactive

## CCCCOc1cc(C(=O)NCCN(CC)CC)c2ccccc2n1
[1]
  outcome: inactive
[4]
  outcome: inactive
[8]
  outcome: inactive
[6]
  Potency: inactive

## CCCCCCCCc1ccc(S(=O)(=O)O)cc1
[1]
  outcome: inactive
[2]
  Potency: inactive
[3]
  Potency: 19.2 µM (active)
[8]
  outcome: inactive
[5]
  Potency: inactive
[6]
  Potency: inactive

## CCCCCCCOC(=O)CCC
[10]
  Potency: inactive
[2]
  Potency: inactive
[3]
  Potency: inactive
[4]
  outcome: inactive
[7]
  Potency: inactive
[8]
  outcome: inactive
[5]
  Potency: inactive
[6]
  Potency: inactive

## OCc1c2ccccc2cc2ccccc12
[10]
  Potency: inactive
[2]
  Potency: inactive
[4]
  outcome: inactive
[7]
  Potency: inactive
[8]
  outcome: inactive
[6]
  Potency: inactive

## OCCN(CCO)c1ccccc1
[10]
  Potency: inactive
[2]
  Potency: inactive
[3]
  Potency: inactive
[9]
  Potency: inactive
[4]
  outcome: inactive
[7]
  Potency: inactive
[6]
  Potency: inactive

## COC(=O)C(C)O (configuration not stated)
[2]
  Potency: inactive
[3]
  Potency: inactive
[9]
  Potency: inactive
[4]
  outcome: inactive
[7]
  Potency: inactive
[8]
  outcome: inactive
[5]
  Potency: inactive
[6]
  Potency: inactive

## Cc1cc(NS(=O)(=O)c2ccc(N)cc2)nc(C)n1
[1]
  outcome: inactive
[3]
  Potency: inactive
[4]
  outcome: inactive
[7]
  Potency: inactive
[8]
  outcome: inactive
[5]
  Potency: inactive
[6]
  Potency: inactive

## CN1CCC[C@@H]1Cc1c[nH]c2ccc(CCS(=O)(=O)c3ccccc3)cc12
[1]
  outcome: inactive
[2]
  Potency: inactive
[3]
  Potency: inactive
[4]
  outcome: inactive
[8]
  outcome: inactive
[5]
  Potency: inactive
[6]
  Potency: inactive

## OC[C@H]1O[C@@H](O[C@H]2[C@H](O)[C@@H](O)[C@H](O)O[C@@H]2CO)[C@H](O)[C@@H](O)[C@H]1O
[1]
  outcome: inactive
[2]
  Potency: inactive
[9]
  Potency: inactive
[4]
  outcome: inactive
[7]
  Potency: inactive
[8]
  outcome: inactive
[5]
  Potency: inactive
[6]
  Potency: inactive

## CCN(CCCc1ccccc1)CCCc1ccccc1
[1]
  outcome: inactive
[3]
  Potency: 11.9 µM (active)
[7]
  Potency: inactive
[8]
  outcome: inactive
[6]
  Potency: inactive

## NC(=O)NS(=O)(=O)c1ccc(Cl)cc1
[2]
  Potency: inactive
[3]
  Potency: inactive
[9]
  Potency: inactive
[4]
  outcome: inactive
[7]
  Potency: inactive
[8]
  outcome: inactive
[5]
  Potency: inactive
[6]
  Potency: inactive
